The results in this text go back to PubChem BioAssay (NCI).

Assay [1] in a line: NCI Yeast Anticancer Drug Screen. Data for the rad50 strain (AID 155).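 Also: 0% = growth of vehicle-only cultures of the same strain.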 To be noted: S. cerevisiae rad50 strain growth inhibition; at 50.0 µM; stronger effect = higher value. An outline of the steps: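 Growth of the mutant yeast was measured after compound exposure and referenced to vehicle-treated cultures.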
Assay [2] can be described thus: NCI Yeast Anticancer Drug Screen. Data for the sgs1 mgt1 strain (AID 161).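 Also: 0% = growth of cultures given vehicle only.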 The note with it: S. cerevisiae sgs1 mgt1 strain, at 50.0 µM, stronger effect = higher value. Put shortly:
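Yeast cells carrying a defined DNA-repair defect were exposed to test compounds. Growth inhibition was measured relative to vehicle-treated controls.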

Assay [3] can be described thus: NCI Yeast Anticancer Drug Screen. Data for the cln2 rad14 strain (AID 165).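 Also: 0% = growth equal to vehicle treated cultures.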 The note with it: S. cerevisiae cln2 rad14 strain, at 50.0 µM, stronger effect = higher value. An outline of the steps: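 Yeast strain cln2 rad14, bearing defects in cell cycle control and DNA repair, serves as the test system; values reflect growth inhibition compared with vehicle.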
Assay [4] in a line: NCI Yeast Anticancer Drug Screen. Data for the bub3 strain (AID 167). The note with it: S. cerevisiae bub3 mutant strain, at 50.0 µM, stronger effect = higher value. Put shortly:
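Whole-cell yeast assay. The mutant strain was incubated with compounds, and growth inhibition was determined by comparison with vehicle-treated cells.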

Assay [5] is described as follows: NCI Yeast Anticancer Drug Screen. Data for the mlh1 rad18 strain (AID 175). The note with it: S. cerevisiae mlh1 rad18 strain growth inhibition; at 50.0 µM; stronger effect = higher value. Put shortly:
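Steps: expose repair-defective yeast to compound; measure growth; express inhibition against vehicle-treated controls.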

Assay [6] in a line: NCI Yeast Anticancer Drug Screen. Data for the mec2-1 strain (AID 157). To be noted: S. cerevisiae mec2-1 strain, at 50.0 µM, stronger effect = higher value. Put shortly: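 Using mec2-1 yeast: add compound, measure growth, express inhibition versus vehicle-treated cultures.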

SMILES strings stand for the structures. The panel holds about 79,000 compounds, 15% with a hit somewhere; the sample as a whole holds those more often. Values without a mark were called inactive. Active and inactive are the calls of the source. Rule as the data show it: active = growth inhibition above about 70%; inactive = the rest.

For the compound `CCCCCCCCCCCCCCCC[As](=O)(O)CCCCCCCCCCCCCCCC`, the growth inhibition in assay [1] was -6.35%; in assay [2], -17.8%; in assay [3], 4.25%; in assay [4], 7.2%; in assay [5], 8.55%.
The corresponding values for `NNC(=S)N/N=C(\C(=O)Nc1cccc(O)c1)C1C(=O)NC(=S)NC1=O` are -6.65%, -13.7%, -0.05%, 2.55% and -17.9%.
On to `CCCCC(CC)COP(OCC(CC)CCCC)OCC(CC)CCCC` (stereo not given), for which the growth inhibition was 22.1% in assay [1]; -18.9% in assay [2]; -37.5% in assay [3]; -7.25% in assay [4]; -6.95% in assay [5].
As for `Cc1cccc(Cl)c1OP(=O)(Oc1c(C)cccc1Cl)Oc1c(C)cccc1Cl`, the growth inhibition in assay [1] is -10.4%; in assay [2], -19.3%; in assay [3] it was -19.3%; in assay [4], 2.25%; in assay [5], -51.4%.
Take `Cc1ccc(NC(=O)C(=O)C2C(=O)NC(=O)NC2=O)c(C)c1`: the growth inhibition in assay [1] was 13.9%; in assay [2] it was 5.75%; in assay [3], 11.2%; in assay [4], 15.9%; in assay [5] it was 17.6%.
Turning to `COc1ccc(C(=O)O)cc1[N+](=O)[O-]` (tested in a mixture with another compound), the growth inhibition in assay [1] is 9.25%; in assay [2] it was 5.55%; in assay [3], 7.4%; in assay [4], 11.4%; in assay [5], 15.1%.
Consider `[CH3][Sb]1([Cl])[CH2]CCC[CH2]1`, for which the growth inhibition in assay [1] was 0.5%; in assay [2], 11.1%; in assay [3], -6.1%; in assay [4], 32%; in assay [5] it was 36.2%.
The corresponding values for `O=P(Nc1ccc2ccccc2c1)(Nc1ccc2ccccc2c1)N(CCCl)CCCl` are -4.3%, 4.7%, 4.2%, -12.3% and -12.8%.
In the case of `O=C(NCC(O)CO)c1c([N+](=O)[O-])ccc(N(CCCl)CCCl)c1[N+](=O)[O-]` (stereo not given), the growth inhibition in assay [1] was -11.2%; in assay [2] it was -0.45%; in assay [3], 1.45%; in assay [4], -19.1%; in assay [5] it was 21%.
The matching figures for `CCCCCCCCCCCCCCCCS(=O)(=O)c1ccc(S(=O)(=O)F)cc1NC(=O)C(F)(F)F`: -22.4%, -3.6%, 24.1%, 12.6% and 8.2%.
`O=S(=O)(c1ccccc1)N1CC1CI` (stereo not given): the growth inhibition in assay [1] was 3.45%; in assay [2], 13.9%; in assay [3] it was 10.6%; in assay [4] it was 7.9%; in assay [5], 1.75%.
`CC(C)(Br)[N+](=O)[O-]`: the growth inhibition in assay [1] is 9%; in assay [2], 4.45%; in assay [3], 10.2%; in assay [4], 10.8%; in assay [5] it was 1.8%.
As for `NC(=O)CCl`, the growth inhibition in assay [1] was 6%; in assay [2], -2.6%; in assay [3], -1.45%; in assay [4], 12.4%; in assay [5], -12.9%.
`O=C1/C(=C\c2ccccc2)C2OCC=C3CN4CCC56c7ccccc7N1C5C2C3CC46` (stereo not given): the growth inhibition is -18.6% in assay [1]; -3.9% in assay [2]; -3.25% in assay [3]; -19.9% in assay [4]; -9.05% in assay [5].
The matching figures for `Cc1ccc([Se][Se]c2ccc(C)cc2)cc1`: 55.5%, 35.6%, 30.1%, 41% and 43%.
As to `CCCCCCCCCCCCP(=O)(O)OCC(N)C(=O)O` (stereo not given), the growth inhibition was -21.6% in assay [6]; 1.5% in assay [2]; -7.1% in assay [3]; -12.8% in assay [4]; -17.9% in assay [5].
For `CCCC(OP(=S)(OCC)OCC)c1ccc(Cl)cc1` (stereo not given), the growth inhibition in assay [2] was 2.9%; in assay [3] it was -32.3%; in assay [4], 39%; in assay [5] it was -1.15%.
In the case of `O=S1(=O)CCCCO1`, the growth inhibition in assay [6] was 1.65%; in assay [2] it was -10.9%; in assay [3], 17.2%; in assay [4], -8.95%; in assay [5], 4.4%.
The matching figures for `c1ccc(-c2csc3[nH]c4ccccc4[n+]23)cc1`: 5.6%, 8.35%, 5.7%, 5.25% and 6.35%.
The corresponding values for `COc1ccc2[nH]c3c(c2c1)CCNC3C` (stereo not given) are -12.6%, 2.6%, -52.1%, 5.4% and -17.3%.
On to `NNC(=O)c1ccccc1`, for which the growth inhibition in assay [6] is -2.05%; in assay [2], -11.8%; in assay [3] it was -36%; in assay [4] it was -1.25%; in assay [5] it was -19%.
The corresponding values for `O=[N+]([O-])c1ccc(O)c(C=NCCN=Cc2cc([N+](=O)[O-])ccc2O)c1.[Zn+2]` are 7%, -6.05%, -15.8%, 1.1% and 23.4%.
Regarding `CC1C2C=CC1C(c1c3ccc(=O)cc-3oc3cc(O)ccc13)C2C(=O)O` (stereo not given), the growth inhibition in assay [6] is 2.15%; in assay [5] it was 21.4%.
As for `C/C=C/C(=O)[O-].N.N.N.N.N.[Co+3].[O-][Cl+3]([O-])([O-])[O-]`, the growth inhibition was -5.85% in assay [6]; -7.6% in assay [2]; 9.35% in assay [3]; -12.8% in assay [4]; -36.1% in assay [5].
With `O=C(COc1cccc(Cl)c1)NCc1ccccc1NC(=O)c1ccc(S(=O)(=O)F)cc1`, the growth inhibition in assay [6] was 84.3% (active); in assay [2] it was 95.2% (active); in assay [3], 89.9% (active); in assay [4] it was 90.5% (active); in assay [5] it was 95.8% (active).
On to `CC(=O)C(C)(C)C`, for which the growth inhibition was 5.15% in assay [2], 3% in assay [3], 3.5% in assay [4] and 24.1% in assay [5].
In the case of `CCCCCCCCCCC(C(=O)c1ccccc1)N1CCOCC1` (stereo not given), the growth inhibition in assay [6] was -2.95%; in assay [2] it was 10.9%; in assay [3], -8.3%; in assay [4] it was 3.85%; in assay [5] it was -8.4%.
